A short description of experiment [1]: qHTS for Inhibitors of Ubiquitin-specific Protease USP2a Using CHOP2 as the Reporter: K633 Counterscreen (AID 652168). Also: % of control where 0% means no effect. In a few lines: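 Detection-system control: fluorescence of K48-linked DiUb-4IQF substrate (100 nM as added) tracked over time, Ex 525/Em 598, with pinned compounds and no enzyme, in pH 8 Tris buffer containing beta-mercaptoethanol and 0.05% Chaps.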

Experiment [2] in a line: qHTS for Inhibitors of Ubiquitin-specific Protease USP2a Using CHOP2 as the Reporter: Cytotox Assay (AID 652170).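 Also: HCT116 human colon cancer cells at 600 per well; plate controls were DMSO-treated cells for no effect and wells without cells for full effect; nearly all actives have a fitted effect of over 70% in size.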 Summed up: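 Cytotoxicity read as ATP luminescence (CellTiter-Glo) after 72 hr compound treatment at 37 deg C. Cells: HCT116, 600/well in DMEM plus 10% FBS. Normalization between DMSO-treated cells and cell-free wells.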
The target of experiment [3] is Ubiquitin carboxyl-terminal hydrolase 2 (Homo sapiens) (UniProt O75604). In words: qHTS for Inhibitors of Ubiquitin-specific Protease USP2a Using CHOP2 as the Reporter: K484 Substrate (AID 652173).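 Also: cleavage of internally quenched K48 di-ubiquitin substrate measured as rising fluorescence over time; nearly all actives have a fitted effect of over 70% in size.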 Summed up:
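Kinetic fluorescence (Ex 525/Em 598) tracked cleavage of an internally quenched K48 di-ubiquitin substrate, added as a 100 nM solution. The enzyme was added as a 5 nM USP2 solution before compound pinning, with no-enzyme controls. Buffer: Tris pH 8, beta-mercaptoethanol, CHAPS.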

The target of experiment [4] is Calcium and integrin-binding protein 1 (Homo sapiens) (UniProt Q99828). In words: Primary qHTS for Identification of Calcium Integrin Binding Protein 1 (CIB1) Competitor (AID 1508620). Also: top concentration of the series differs between compounds; % is scaled to controls: 0 for no effect and ±100 for the full control effect. In a few lines: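 Fluorescence polarization competition: GST-tagged CIB1 (1 uM final) preincubated with compound 15 min at room temperature, then FITC-labelled alphaIIb peptide (100 nM final) added. After 15 min at room temperature, polarization read at Ex 480/Em 540.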

The target in experiment [5] is Rap guanine nucleotide exchange factor 3 (Homo sapiens) (UniProt O95398). Kind of experiment: Confirmatory qHTS for antagonist of cAMP-regulated guanine nucleotide exchange factor 3 (EPAC1) (AID 1645880).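 Also: plate controls were DMSO only for no effect and full effect of the ATA control for full effect; nearly all actives have a fitted effect of over 55% in size.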 In a few lines:
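Released BODIPY-GDP fluoresces less than Rap1-bound BODIPY-GDP; the signal is followed at 480/540 nm at 5-min intervals over 30 min, after 5 min at room temperature. Reactions contain 100 nM EPAC1, 250 nM RAP1B-BODIPY-GDP and 50 uM GDP; results are normalized to ATA and DMSO.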

The target is the same in experiment [6]. Kind of experiment: Confirmatory qHTS for agonist of cAMP-regulated guanine nucleotide exchange factor 3 (EPAC1) (AID 1645881).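 Also: EPAC1 catalysed release of BODIPY-GDP from Rap1B seen as fluorescence loss; 100% = effect of cAMP agonist control; nearly all actives have a fitted effect of over 75% in size.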
The target in experiment [7] is Rap guanine nucleotide exchange factor 4 (Homo sapiens) (UniProt Q8WZA2). Kind of experiment: Confirmatory qHTS for agonist of cAMP-regulated guanine nucleotide exchange factor 4 (EPAC2) (AID 1645884).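 Also: nucleotide exchange releases bodipy-GDP from Rap1 and this lowers its fluorescence; % is scaled to controls: 0 for no effect and ±100 for the full control effect; nearly all actives have a fitted effect of over 65% in size.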
Experiment [8] shares this target. In words: Confirmatory qHTS for antagonist of cAMP-regulated guanine nucleotide exchange factor 4 (EPAC2) (AID 1645885). Also: % is scaled to controls: 0 for no effect and ±100 for the full control effect; nearly all actives have a fitted effect of over 25% in size.
The target of experiment [9] is Rap guanine nucleotide exchange factor 3 (Homo sapiens) (UniProt O95398). Kind of experiment: Counterscreen qHTS for agonist of cAMP-regulated guanine nucleotide exchange factor 3 (EPAC1) (AID 1645889). Also: % of control where 0% means no effect; nearly all actives have a fitted effect of over 40% in size. Summed up: (§1)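 Rap1B–BODIPY-GDP (250 nM) with 50 uM GDP; compounds pin-transferred to 9.74 nM–152 uM final (activator) or from 7.32 nM upwards (inhibitor). Fluorescence Ex/Em 480/540 nm read at 5 and 30 min, then after adding cAMP or buffer, at room temperature.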

Experiment [10] has as its target Mitogen-activated protein kinase 10 (Mus musculus) (UniProt Q61831). In words: JNK3 AlphaScreen Assay (AID 530; active = well fitted curve in either direction with a large enough effect, not every such curve was filed as active;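 also: kinase came from lysate of stimulated human HepG2 cells; signal reports phosphorylation of biotinylated GST-cJun 1-79 at Ser73 with 10 µM ATP; % is scaled to controls: 0 for no effect and ±100 for the full control effect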). Summed up: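 Activity was read by AlphaScreen after JNK3-containing HepG2 lysate (cytokine pre-activated) phosphorylated biotinylated GST-cJun with 10 uM ATP at room temperature. Phospho-Ser73 cJun antibody with Protein-A acceptor beads provided detection.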

In experiment [11] the target is Glutathione peroxidase 1 (Homo sapiens) (UniProt P07203). In words: Primary qHTS Assay for Inhibitors of Recombinant Selenoprotein Glutathione Peroxidase 1 (GPX1) (AID 1845191). Also: % is scaled to controls: 0 for no effect and ±100 for the full control effect; nearly all actives have a fitted effect of over 65% in size. Summed up: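 GR-coupled readout: NADPH consumption tracked by fluorescence, ex 340/em 450 nm, at t=0 and after 15 min at RT. Final mix 10 nM GPX1, 1 mM GSH, 0.5 mM CHP, 0.5 mM NADPH, 100 nM GR, 0.01% BSA, following 30 min enzyme–compound preincubation.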

Experiment [12] has as its target Phospholipid hydroperoxide glutathione peroxidase GPX4 (Homo sapiens) (UniProt P36969). In words: Primary qHTS Assay for Inhibitors of Recombinant Selenoprotein Glutathione Peroxidase 4 (GPX4) (AID 1845192). Also: % is scaled to controls: 0 for no effect and ±100 for the full control effect; nearly all actives have a fitted effect of over 65% in size. The settings on record: outcome: dose series up to 50 µM unless noted. In a few lines:
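Steps: GPX4 plus compound, 30 min RT; add GR/GSH/NADPH master mix; start with cumene hydroperoxide; read 340/450 nm fluorescence at 0 and 15 min. Finals were 200 nM GPX4, 1 mM GSH, 0.5 mM CHP, 0.5 mM NADPH, 100 nM GR.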

Experiment [13] is described as follows: qHTS drug screen for cell cycle checkpoint inhibitors in PARPi-resistant BRCA-mutant ovarian cancer cell lines. (AID 1963452; calls by dose curve). The settings on record: PEO1/OlaR viability, CellTiter-Glo luminescence, 96 h, stronger effect = lower value. Summed up:
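PEO1, PEO4 and PEO1/OlaR ovarian cancer cells, 600 per well, exposed 96 h at 37C to a dilution series. Viability read by CellTiter-Glo luminescence, normalized to DMSO and empty wells; activity summarized as Z-AUC.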

The nature of experiment [14]: AP1 Signaling Pathway (AID 357; active = well fitted curve in either direction with a large enough effect, not every such curve was filed as active;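 also: ME-180 reporter cells stimulated with EGF at its EC50 level; % is scaled to controls: 0 for no effect and ±100 for the full control effect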). To be noted: ME-180 (cervical carcinoma) AP-1-bla reporter, EGF-induced, beta-lactamase ratio, 5 h; at 7.69 µM (top of the series) unless noted. In a few lines:
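Titration-series screen for positive or negative modulators of EC50 EGF-induced signaling in ME-180 cells carrying an AP-1-driven beta-lactamase reporter. After 5 hours at 37 degrees Celsius, CCF4 460nm/530nm emission ratio gave %Activity; AC50 values derived.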

Experiment [15] in a line: NFAT Signaling Pathway (AID 444; active = well fitted curve in either direction with a large enough effect, not every such curve was filed as active;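 also: carbachol stimulus at about its EC50 of 1 µM final; % is scaled to controls: 0 for no effect and ±100 for the full control effect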). To be noted: Jurkat NFAT-bla M1, carbachol, beta-lactamase ratio, 5 h; at 7.69 µM (top of the series) unless noted. In a few lines: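 Jurkat cells with NFAT-driven β-lactamase reporter and co-expressed M1 receptor, stimulated with carbachol (final 1 uM, ~EC50), compound titration, 5 h at 37 °C. CCF4 loaded 1 h at RT; 460/530 nm ratio gave %activity and AC50.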

Experiment [16] concerns the target Glucocorticoid receptor (Homo sapiens) (UniProt P04150). Kind of experiment: GR-GFP Redistribution (AID 450;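 active = compounds whose dose series gives a full or clear partial fitted curve of increased nuclear translocation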; also: potency is read from the fitted curve at half-maximal effect). The settings on record: U2OS GR-GFP nuclear translocation, laser cytometry, 2 h.
Experiment [17] addresses Rap guanine nucleotide exchange factor 3 (Homo sapiens) (UniProt O95398). Kind of experiment: Counterscreen qHTS for antagonist of cAMP-regulated guanine nucleotide exchange factor 3 (EPAC1) (AID 1645888). Also: % of control where 0% means no effect. In a few lines:
as §1

Each structure is given as a SMILES string. Results filed as inconclusive are left out. Calls of active or inactive are those of the source. Unless noted, calls follow the shape of the dose curve; as a rule, active = well fitted curve in the direction sought with a large enough effect; inconclusive = small, poorly fitted or top-dose-only effect, or another doubt; inactive = no such curve, though single readings can be large; an effect the other way counts as inactive or inconclusive.

Chain of Calcium and integrin-binding protein 1 (Homo sapiens) (Q99828 whole entry, looked up): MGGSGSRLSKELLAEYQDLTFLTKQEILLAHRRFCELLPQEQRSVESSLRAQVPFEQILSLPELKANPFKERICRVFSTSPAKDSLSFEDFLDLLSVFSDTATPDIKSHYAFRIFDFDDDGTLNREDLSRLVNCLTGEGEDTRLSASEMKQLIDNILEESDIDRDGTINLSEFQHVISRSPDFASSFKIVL
Chain of Rap guanine nucleotide exchange factor 3 (Homo sapiens) (O95398 whole entry, looked up): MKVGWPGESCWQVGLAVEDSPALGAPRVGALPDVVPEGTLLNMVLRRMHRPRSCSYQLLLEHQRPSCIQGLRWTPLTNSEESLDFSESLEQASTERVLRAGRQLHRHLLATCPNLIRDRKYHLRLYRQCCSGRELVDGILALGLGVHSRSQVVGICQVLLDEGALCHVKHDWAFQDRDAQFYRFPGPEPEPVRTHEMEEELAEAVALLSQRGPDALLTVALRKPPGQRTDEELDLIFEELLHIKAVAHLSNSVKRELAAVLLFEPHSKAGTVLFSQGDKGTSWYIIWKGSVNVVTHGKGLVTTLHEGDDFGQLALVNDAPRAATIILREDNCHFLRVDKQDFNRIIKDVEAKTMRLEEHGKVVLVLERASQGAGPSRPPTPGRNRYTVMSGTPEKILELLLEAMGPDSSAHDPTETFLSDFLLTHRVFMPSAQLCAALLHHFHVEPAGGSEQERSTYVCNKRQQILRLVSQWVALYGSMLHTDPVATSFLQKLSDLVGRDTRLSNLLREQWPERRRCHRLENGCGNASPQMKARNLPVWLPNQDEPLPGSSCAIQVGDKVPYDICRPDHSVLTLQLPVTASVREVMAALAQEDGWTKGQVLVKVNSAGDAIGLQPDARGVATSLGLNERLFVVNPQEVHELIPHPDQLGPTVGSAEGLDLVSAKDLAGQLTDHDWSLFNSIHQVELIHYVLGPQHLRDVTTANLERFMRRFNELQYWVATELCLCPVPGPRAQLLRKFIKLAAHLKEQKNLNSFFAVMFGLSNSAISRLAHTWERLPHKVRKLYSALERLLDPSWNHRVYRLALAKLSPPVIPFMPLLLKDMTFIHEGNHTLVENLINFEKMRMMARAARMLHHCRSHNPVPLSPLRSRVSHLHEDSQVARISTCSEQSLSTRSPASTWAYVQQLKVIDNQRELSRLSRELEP
Chain of Glutathione peroxidase 1 (Homo sapiens) (P07203 whole entry, looked up): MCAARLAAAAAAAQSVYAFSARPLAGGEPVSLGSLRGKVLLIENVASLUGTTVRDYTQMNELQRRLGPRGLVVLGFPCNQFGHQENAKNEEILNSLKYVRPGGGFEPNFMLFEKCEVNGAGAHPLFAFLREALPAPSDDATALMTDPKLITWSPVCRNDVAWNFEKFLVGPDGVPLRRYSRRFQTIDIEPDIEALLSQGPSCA
Chain of Rap guanine nucleotide exchange factor 4 (Homo sapiens) (Q8WZA2 whole entry, looked up): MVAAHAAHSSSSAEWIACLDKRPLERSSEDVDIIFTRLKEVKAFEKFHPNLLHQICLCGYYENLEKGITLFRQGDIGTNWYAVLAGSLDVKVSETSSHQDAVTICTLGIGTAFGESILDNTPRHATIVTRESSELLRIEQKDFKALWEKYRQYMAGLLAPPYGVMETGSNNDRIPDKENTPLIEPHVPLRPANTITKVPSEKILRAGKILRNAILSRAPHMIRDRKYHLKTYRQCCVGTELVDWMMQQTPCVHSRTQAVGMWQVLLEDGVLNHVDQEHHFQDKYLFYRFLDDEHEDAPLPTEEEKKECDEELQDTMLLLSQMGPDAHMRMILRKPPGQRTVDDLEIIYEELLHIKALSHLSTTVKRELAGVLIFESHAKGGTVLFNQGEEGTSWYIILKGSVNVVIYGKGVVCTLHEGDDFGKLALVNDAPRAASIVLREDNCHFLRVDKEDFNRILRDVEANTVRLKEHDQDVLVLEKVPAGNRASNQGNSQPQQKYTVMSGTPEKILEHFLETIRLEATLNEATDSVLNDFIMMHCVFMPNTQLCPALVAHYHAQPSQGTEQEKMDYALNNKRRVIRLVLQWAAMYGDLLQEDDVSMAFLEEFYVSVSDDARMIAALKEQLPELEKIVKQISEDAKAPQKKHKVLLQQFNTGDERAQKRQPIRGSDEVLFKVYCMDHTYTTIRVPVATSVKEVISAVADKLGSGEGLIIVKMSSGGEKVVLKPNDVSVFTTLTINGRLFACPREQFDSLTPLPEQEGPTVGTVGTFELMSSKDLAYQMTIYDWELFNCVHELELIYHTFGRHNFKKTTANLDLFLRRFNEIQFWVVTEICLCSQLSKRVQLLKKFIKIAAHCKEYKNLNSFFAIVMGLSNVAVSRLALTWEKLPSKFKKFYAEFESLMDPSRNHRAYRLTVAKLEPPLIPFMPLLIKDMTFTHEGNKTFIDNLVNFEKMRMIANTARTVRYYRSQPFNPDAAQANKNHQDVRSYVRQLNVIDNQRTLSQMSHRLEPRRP
Chain of Glucocorticoid receptor (Homo sapiens) (P04150 whole entry, looked up): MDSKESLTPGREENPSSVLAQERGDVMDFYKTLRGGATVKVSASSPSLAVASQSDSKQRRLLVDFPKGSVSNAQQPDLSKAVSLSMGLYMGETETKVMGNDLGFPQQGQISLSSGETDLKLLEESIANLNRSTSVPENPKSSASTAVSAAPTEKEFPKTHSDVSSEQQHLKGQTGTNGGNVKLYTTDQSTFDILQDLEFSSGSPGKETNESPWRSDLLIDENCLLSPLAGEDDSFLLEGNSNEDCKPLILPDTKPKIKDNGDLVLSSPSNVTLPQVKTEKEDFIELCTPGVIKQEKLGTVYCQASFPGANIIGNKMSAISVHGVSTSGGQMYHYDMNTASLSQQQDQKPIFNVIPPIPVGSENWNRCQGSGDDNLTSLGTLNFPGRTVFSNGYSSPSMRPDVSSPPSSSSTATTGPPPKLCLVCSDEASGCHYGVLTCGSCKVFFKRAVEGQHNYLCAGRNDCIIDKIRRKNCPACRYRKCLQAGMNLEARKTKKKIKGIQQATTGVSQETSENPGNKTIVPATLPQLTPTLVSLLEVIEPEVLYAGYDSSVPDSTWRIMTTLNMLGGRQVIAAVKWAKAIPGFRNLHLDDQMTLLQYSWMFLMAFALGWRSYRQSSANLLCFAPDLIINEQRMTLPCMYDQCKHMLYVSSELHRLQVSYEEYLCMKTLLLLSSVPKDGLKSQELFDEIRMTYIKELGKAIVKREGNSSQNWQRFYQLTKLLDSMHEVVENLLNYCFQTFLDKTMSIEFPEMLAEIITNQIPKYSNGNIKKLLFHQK
Chain of Ubiquitin carboxyl-terminal hydrolase 2 (Homo sapiens) (O75604 whole entry, looked up): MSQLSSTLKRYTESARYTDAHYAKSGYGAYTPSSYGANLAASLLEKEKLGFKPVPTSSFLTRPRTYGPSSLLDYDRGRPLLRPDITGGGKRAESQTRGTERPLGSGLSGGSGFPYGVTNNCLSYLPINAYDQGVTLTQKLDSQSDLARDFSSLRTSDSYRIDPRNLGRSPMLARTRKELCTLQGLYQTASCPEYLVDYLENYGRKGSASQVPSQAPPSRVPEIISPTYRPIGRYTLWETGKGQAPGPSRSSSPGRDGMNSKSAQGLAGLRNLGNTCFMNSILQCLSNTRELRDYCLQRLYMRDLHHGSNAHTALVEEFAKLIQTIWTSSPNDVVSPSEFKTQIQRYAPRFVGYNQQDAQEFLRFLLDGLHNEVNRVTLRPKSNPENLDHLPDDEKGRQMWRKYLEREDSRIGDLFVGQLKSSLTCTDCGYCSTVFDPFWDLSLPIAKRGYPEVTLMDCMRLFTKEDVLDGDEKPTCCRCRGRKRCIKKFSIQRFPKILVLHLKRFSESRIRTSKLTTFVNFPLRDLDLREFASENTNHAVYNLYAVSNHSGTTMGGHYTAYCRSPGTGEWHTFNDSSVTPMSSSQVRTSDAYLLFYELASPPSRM
Chain of Phospholipid hydroperoxide glutathione peroxidase GPX4 (Homo sapiens) (P36969 whole entry, looked up): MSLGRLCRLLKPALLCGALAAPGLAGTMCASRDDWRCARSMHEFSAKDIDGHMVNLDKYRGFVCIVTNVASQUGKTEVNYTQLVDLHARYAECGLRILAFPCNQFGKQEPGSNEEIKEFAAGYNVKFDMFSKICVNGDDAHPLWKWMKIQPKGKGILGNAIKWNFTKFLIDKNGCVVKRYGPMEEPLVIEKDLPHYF

In the case of `O=C(CCc1ccccc1)Nc1ccc(S(=O)(=O)Nc2nccs2)cc1`, the molecule was classed as inactive in experiment [1] and in experiment [6]. The Potency entry in experiment [2], in [3], in experiment [4] and in [5] was “inactive” each time. Further, the activation in experiment [7] is 9.99% [at 17.1 µM] (inactive); in experiment [9], 9.8% [at 30.8 µM] (inactive). The activity change, negative = inhibition in experiment [8] is 1.51% [at 12.7 µM] (inactive).

With `COCCNc1nc(C)nc2c1nc(-c1ccccc1)n2CCCN1CCCCC1C` (centres undefined), the molecule was called inactive in experiment [10]. Further, in [4], the Potency entry was “inactive”.

On to `Nc1ccc(-c2ccnc(NCCCNC(=O)c3c(Cl)cccc3Cl)n2)cc1`, for which the Potency entry in experiment [4] and in [11] was “inactive” throughout.

In the case of `CCCn1c(C)nc2c(NCCCCN3CCCC3)nc(C)nc21`, the molecule was classed as inactive in experiment [10]. The Potency entry in [4] is “inactive”.

`[2H]C([2H])(Nc1nc(-c2ccccc2C([2H])(C([2H])([2H])[2H])C([2H])([2H])[2H])ncc1C)c1ccc(-n2ccnn2)cc1`: the Potency entry in experiment [4], in [11] and in [12] was “inactive” in each case. Also, the Z-AUC was -0.917 (inactive) in experiment [13], -1.16 in experiment [13] (measured here: PEO1 parental Z-AUC) and -0.866 in experiment [13] (measured here: PEO4 Z-AUC).

Take `Cc1ccc(NS(=O)(=O)c2ccc3c(c2)CCC(=O)N3)cc1C`: the Potency result in [4] and in experiment [11] was “inactive” each time.

As for `CCCn1c(C)nc2c(NCCOC)nc(C)nc21`, the outcome in experiment [10] was inactive. Besides, in experiment [4], the Potency entry was “inactive”.

As for `COc1ccc(-n2c(C)c(C(C)=O)c3cc(O)ccc32)cc1`, the activity change, negative = inhibition in experiment [14] was -14.7% [at 17.2 µM] (inactive); in experiment [15] it was 1.89% [at 17.2 µM] (inactive). Moreover, the Potency in experiment [16] was > 20.6 µM (inactive). The Potency entry in experiment [4] was “inactive”.

Take `Nc1ncnc2c1C(c1ccccc1)c1c(ccc3ccccc13)O2` (centres undefined): the Potency result in experiment [4] and in [8] was “inactive” each time. Besides, the result in experiment [6], in experiment [7] and in [17] was inactive.

Source of the values: PubChem BioAssay (NCATS).
